About 83,000 compounds went through this panel and 20% of them were active in at least one assay; those are over-represented in the sample as a whole.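 Step 1: grow cells in 96-well plates. Step 2: add test compound at a single concentration. Step 3: incubate 48 h. Step 4: record percent growth.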 A number with no mark means an inactive call. Activity calls are given as the source filed them. The calls were made as follows: active = growth percent below 10; inactive = the rest.
Experiments:
Test in all cases: NCI-60 one-dose screen, 48 h (100 = growth as untreated, 0 = no growth, -100 = all killed)
Settings in all cases: 10 µM unless noted
NCI-H23 lung = system: NCI-H23 lung
NCI-H226 lung = system: NCI-H226 lung
NCI-H322M lung = system: NCI-H322M lung
HOP-62 NSCLC = system: HOP-62 NSCLC
NCI-H460 lung = system: NCI-H460 lung
HOP-92 NSCLC = system: HOP-92 NSCLC
NCI-H522 lung = system: NCI-H522 lung
A549/ATCC NSCLC = system: A549/ATCC NSCLC
786-0 renal = system: 786-0 renal
COLO 205 colon = system: COLO 205 colon
DU-145 prostate = system: DU-145 prostate
K-562 leukemia = system: K-562 leukemia
MALME-3M melanoma = system: MALME-3M melanoma
MDA-MB-231 breast = system: MDA-MB-231 breast
RXF 393 renal = system: RXF 393 renal
SF-268 CNS = system: SF-268 CNS
SF-295 CNS = system: SF-295 CNS
SF-539 CNS = system: SF-539 CNS
UACC-257 melanoma = system: UACC-257 melanoma
M14 melanoma = system: M14 melanoma

| Structure (SMILES) | growth (NCI-H23 lung) | growth (NCI-H226 lung) | growth (NCI-H322M lung) | growth (HOP-62 NSCLC) | growth (NCI-H460 lung) | growth (HOP-92 NSCLC) | growth (NCI-H522 lung) | growth (A549/ATCC NSCLC) | growth (786-0 renal) | growth (COLO 205 colon) | growth (DU-145 prostate) | growth (K-562 leukemia) | growth (MALME-3M melanoma) | growth (MDA-MB-231 breast) | growth (RXF 393 renal) | growth (SF-268 CNS) | growth (SF-295 CNS) | growth (SF-539 CNS) | growth (UACC-257 melanoma) | growth (M14 melanoma) |
| --- | --- | --- | --- | --- | --- | --- | --- | --- | --- | --- | --- | --- | --- | --- | --- | --- | --- | --- | --- | --- |
| COc1cc2c(cc1-c1c(C)noc1C)ncc1nc(C3CCCCC3)n([C@H](C)COC(F)F)c12 | 59.9% | 53.5% | 40.3% | 39.4% | 53.2% | 34.9% | 25.2% | 33.4% | 48.7% | 24.7% | 63.8% | 24.6% | 69.3% | 41.9% | 52.6% | 58.8% | 52.4% | 34.7% | 31.4% | 39.9% |
| Cc1ccc(OC(=O)c2ccc(Cl)cc2)cc1 | 99.2% | 97.3% | 98.2% | 84.5% | 111% | 100% | 76.1% | 98.4% | 90.2% | 112% | 112% | 96.6% | 101% | 81.7% | 109% | 45.2% | 93.3% | 95% | 102% | 102% |
| COC[C@H](C)n1c(C2CCOCC2)nc2cnc3cc(-c4c(C)noc4C)c(OC)cc3c21 | 70.4% | 67% | 50.4% | 39.8% | 65.2% | 37.1% | 34.4% | 45.6% | 51.6% | 28.9% | 77.5% | 39.1% | 75.7% | 55.4% | 67% | 76.7% | 53.7% | 40.7% | 38.3% | 42.5% |
| C#Cc1cccc(NC(=O)c2ccccc2NC(=O)C=C)c1 | 97.1% [8.25 µM] | 97.6% [8.25 µM] | 101% [8.25 µM] | 92.9% [8.25 µM] | 103% [8.25 µM] | 92.8% [8.25 µM] | 80.5% [8.25 µM] | 98.1% [8.25 µM] | 89.9% [8.25 µM] | 109% [8.25 µM] | 95.6% [8.25 µM] | 98.8% [8.25 µM] | 102% [8.25 µM] | 102% [8.25 µM] | 120% [8.25 µM] | 95.6% [8.25 µM] | 105% [8.25 µM] | 92% [8.25 µM] | 104% [8.25 µM] | 103% [8.25 µM] |
| CSc1nc(NCCN2CCOCC2)c(C#N)c(-c2cccc([N+](=O)[O-])c2)n1 | 97.1% | 106% | 92.9% | 89.4% | 100% | 101% | 85.7% | 99.5% | 101% | 111% | 106% | 100% | 98.7% | 86.3% | 103% | 96.7% | 99.1% | 90.3% | 98.2% | 101% |
| COc1cc(/C=C/c2cc(/C=C/c3ccc(O)c(OC)c3)n(-c3c(C)cccc3C)c(=O)n2)ccc1O | 2.99% (active) | 4.63% (active) | 15.9% | -2.09% (active) | 7.91% (active) | -3.15% (active) | -10.2% (active) | 2.96% (active) | 12.6% | -40.9% (active) | 12.7% | 5.52% (active) | -14% (active) | 23.1% | -32.1% (active) | 8.69% (active) | 8.43% (active) | -23.5% (active) | -6.5% (active) | 8.07% (active) |
| Cc1[nH]c(-c2ccc3cc[nH]c3c2)c2c1C(=O)CCCC2 | 49.3% | 52.4% | 50.4% | 32.3% | 66.8% | 37.1% | 37% | 51.9% | 50.5% | 40.6% | 79.1% | 26.2% | 56.2% | 43.2% | 68.1% | 64.8% | 38.8% | 48.6% | 47.7% | 51.6% |
| O=C(O)c1c(=O)cccc2ssc12 | 0.447% (active) | -14.8% (active) | 62.1% | -45.5% (active) | 1.81% (active) | -0.323% (active) | -0.415% (active) | -51% (active) | -10.1% (active) | -45.7% (active) | -64.5% (active) | 4.02% (active) | -58.3% (active) | -57.3% (active) | -66.8% (active) | -38.6% (active) | -6.02% (active) | -18.6% (active) | 54.1% | 3.29% (active) |
| O=C(N/N=C/c1ccccc1O)c1ccccc1Nc1ccnc(C(F)(F)F)c1 | 30.2% | -11.7% (active) | 13.1% | -5.32% (active) | -13.2% (active) | 7.01% (active) | 24% | 10.4% | 0.0938% (active) | 14.7% | 27.3% | 17.7% | -0.966% (active) | 40.4% | 18.7% | 14.6% | 7.17% (active) | 0.988% (active) | -0.662% (active) | -14.3% (active) |
| O=C(N=Nc1c(O)[nH]c2ccc(Br)cc12)c1cc(-c2ccccc2)on1 | 96.9% | 99.8% | 108% | 102% | 101% | 96.8% | 85% | 103% | 105% | 125% | 110% | 109% | 89.5% | 100% | 117% | 100% | 97.1% | 97.6% | 110% | 104% |
| O=C1c2cc3c(cc2-c2c1c1ccc(F)cc1c(=O)n2C[C@H](O)[C@H](O)[C@H](O)CO)OCO3 | -49.4% (active) | -34.7% (active) | 8.49% (active) | -23.1% (active) | 1% (active) | -7.34% (active) | -24.6% (active) | -45.1% (active) | 0.283% (active) | -30.9% (active) | -1.68% (active) | 5.32% (active) | -48.9% (active) | -1.24% (active) | -57.2% (active) | 1.96% (active) | -23.6% (active) | -41.1% (active) | -43.4% (active) | -20.4% (active) |
| CCOC(=O)c1sc2nc(-c3cccc(OC)c3)nc(N3CCOCC3)c2c1C | 93.5% | 79.5% | 94.4% | 110% | 101% | 80.3% | 85.8% | 84% | 92.8% | 108% | 101% | 97.2% | 117% | 95% | 95.6% | 88.4% | 99.5% | 98.8% | 115% | 120% |
| COc1ccc(-c2n[nH]nc2-c2csc3ccccc23)cc1OC | 35% | 67.2% | 51.7% | 25.2% | 15.7% | 41.6% | 7.11% (active) | 31.9% | 30.7% | 34.7% | 41.5% | 9.48% (active) | 56.9% | 35.6% | 23.5% | 30.2% | 25.9% | -2.39% (active) | 40.1% | 7.35% (active) |
| Cc1nc2ccccc2n1C(=O)C[C@@H]1NC(=S)NC1=O | 95.5% | 92.4% | 96% | 93.2% | 104% | 123% | 96.8% | 93.1% | 101% | 98.9% | 109% | 107% | 83.8% | 95.8% | 108% | 95.1% | 98.4% | 98.6% | 86.9% | 89.3% |
| CC(=O)c1nc2ccccc2n1CC(=O)c1cccc(Cl)c1 | 36.6% | 105% | 48.2% | 55.8% | 4.22% (active) | 75.6% | -16% (active) | 15.2% | 35.8% | 117% | 5.27% (active) | -0.209% (active) | 90.6% | 28.1% | 2% (active) | 13.2% | 8.35% (active) | -31.3% (active) | 36.5% | 16.6% |

From PubChem BioAssay (NCI)
